The supplement of paper PMC8371130
Counter-ions that a name gives are not always drawn.

Tested on: HL-1
Assay: relative cell viability (CellTiter-Glo) vs DMSO control (% of DMSO control); higher = more viable cells
Method in brief: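 One day after HL-1 mouse atrial cardiomyocytes were plated (1000 cells per well, 384-well plates) with compounds at 40, 200, 1000 or 5000 nM in 0.01% DMSO, they were transferred to a hypoxic workstation at 1% O2. After 48 h there, the cells were reoxygenated for 24 h in a normal incubator, and comparison cells stayed in normoxia throughout the same time. Cell viability was quantified with CellTiter-Glo luminescence and normalised to vehicle-treated control cells.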

[1] = oxygen condition: hypoxia 48 h (1% O2) + reoxygenation 24 h, 40 nM
[2] = oxygen condition: hypoxia 48 h (1% O2) + reoxygenation 24 h, 200 nM
[3] = oxygen condition: hypoxia 48 h (1% O2) + reoxygenation 24 h, 1000 nM
[4] = oxygen condition: hypoxia 48 h (1% O2) + reoxygenation 24 h, 5000 nM
[5] = oxygen condition: normoxia 72 h, 40 nM
[6] = oxygen condition: normoxia 72 h, 200 nM
[7] = oxygen condition: normoxia 72 h, 1000 nM
[8] = oxygen condition: normoxia 72 h, 5000 nM

Compound	relative cell viability [1]	relative cell viability [2]	relative cell viability [3]	relative cell viability [4]	relative cell viability [5]	relative cell viability [6]	relative cell viability [7]	relative cell viability [8]
C[N+](C)(C)CC(O)CC(=O)[O-] (racemic) [DL-Carnitine hydrochloride]	100	95.2	97.2	107	104	102	103	91.5
CC[C@@]1(O)C(=O)OCc2c1cc1n(c2=O)Cc2cc3c(CN(C)C)c(O)ccc3nc2-1 [Topotecan HCl]	58.6	37.4	19.8	9.1	52.3	30.9	15.1	6.41
COc1ccc(C[C@@H]2c3cc(OC)c(OC)cc3CC[N@+]2(C)CCC(=O)OCCCCCOC(=O)CC[N@@+]2(C)CCc3cc(OC)c(OC)cc3[C@H]2Cc2ccc(OC)c(OC)c2)cc1OC [Cisatracurium besylate]	108	100	107	109	105	103	109	128
CN(C)CCOC(C)(c1ccccc1)c1ccccn1 (stereo not drawn) [Doxylamine Succinate]	111	104	105	109	107	112	117	123
CCC[C@H](N[C@@H](C)C(=O)N1[C@H](C(=O)O)C[C@@H]2CCCC[C@@H]21)C(=O)OCC [Perindopril Erbumine]	110	81	107	115	109	111	111	114
Cc1ccc(S(=O)(=O)NC(=O)NN2CCCCCC2)cc1 [Tolazamide]	101	103	98.3	110	102	99.1	106	117
COc1ccc([C@@H]2Sc3ccccc3N(CCN(C)C)C(=O)[C@@H]2OC(C)=O)cc1 [Diltiazem HCl]	104	105	106	114	105	108	109	113
CCC(C)(C)C(=O)O[C@H]1C[C@@H](C)C=C2C=C[C@H](C)[C@H](CC[C@@H]3C[C@@H](O)CC(=O)O3)[C@H]21 [Simvastatin]	109	108	99.2	3.87	111	103	50.4	2.69
Cc1[nH]c(=O)c(C#N)cc1-c1ccncc1 [Milrinone]	102	106	105	111	99.8	108	99.1	113
C[C@H](Cc1cc2c(c(C(N)=O)c1)N(CCCO)CC2)NCCOc1ccccc1OCC(F)(F)F [Silodosin]	106	98.3	102	105	102	104	108	104
C[C@]12C=CC(=O)N[C@@H]1CC[C@@H]1[C@@H]2CC[C@]2(C)[C@@H](C(=O)Nc3cc(C(F)(F)F)ccc3C(F)(F)F)CC[C@@H]12 [Dutasteride]	104	106	109	108	105	106	113	99.6
CC(=O)Oc1cc2c(s1)CCN(C(C(=O)C1CC1)c1ccccc1F)C2 (stereo not drawn) [Prasugrel]	115	104	106	110	106	105	122	120
CCN1CCC[C@H]1CNC(=O)c1cc(S(N)(=O)=O)ccc1OC [Levosulpiride]	98	107	105	116	107	108	108	116
CCCC(=O)[O-].[Na+] [Sodium butyrate]	103	101	99.4	107	98.7	99.2	105	107
O=C(CCCCCCC(=O)Nc1ccccc1)NO [Vorinostat]	101	105	85	27.2	103	101	90.1	14.6
CC1=C(C(=O)OC(C)C)C(c2cccc([N+](=O)[O-])c2)C(C(=O)OC2CN(C(c3ccccc3)c3ccccc3)C2)=C(N)N1 (stereo not drawn) [Azelnidipine]	104	110	106	112	109	110	112	119
C[C@H]1O[C@H](O[C@H]2[C@H](O)[C@@H](O)[C@@H](O[C@H]3[C@H](O)[C@@H](O)C(O)O[C@@H]3CO)O[C@@H]2CO)[C@H](O)[C@@H](O)[C@@H]1N[C@H]1C=C(CO)[C@@H](O)[C@H](O)[C@H]1O (stereo partly drawn) [Acarbose]	106	108	108	107	106	107	111	107
Clc1ccc2nsnc2c1NC1=NCCN1 [Tizanidine HCl]	99.5	106	106	108	105	106	98.5	111
CCC(C)n1ncn(-c2ccc(N3CCN(c4ccc(OCC5COC(Cn6cncn6)(c6ccc(Cl)cc6Cl)O5)cc4)CC3)cc2)c1=O (stereo not drawn) [Itraconazole]	99.1	101	100	108	103	106	101	107
O=C1NC(=O)C(c2ccccc2)(c2ccccc2)N1 [Phenytoin]	98.3	97.9	98.1	103	95.4	61.2	93.3	99.4
CC(C)C[C@H](NC(=O)[C@H](CCc1ccccc1)NC(=O)CN1CCOCC1)C(=O)N[C@@H](Cc1ccccc1)C(=O)N[C@@H](CC(C)C)C(=O)[C@@]1(C)CO1 [Carfilzomib]	3.62	3.8	4.12	3.78	3.3	4.04	3.72	3.71
